According to PubChem BioAssay (Tox21):
Inconclusive results are not listed. Activity calls are given as the source filed them. Unless noted, calls follow the shape of the dose curve; as a rule, active = well fitted curve in the direction sought with a large enough effect in the repeat runs; inconclusive = weak or mixed curves; inactive = no such curve, though single readings can be large; an effect the other way counts as inactive or inconclusive.

Experiments:
[1] = qHTS assay to identify small molecule agonists of the estrogen receptor beta (ER-beta) signaling pathway - cell viability counter screen (AID 1259380); also: nearly all actives have a fitted effect of over 30% in size; also: potency is read from the fitted curve at half-maximal effect
Summary of the method: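 Same-well viability counter screen. Cells: ER-beta-UAS-bla HEK293T, plated 6 hr before compound, in 2% charcoal-stripped FBS. Compound exposure 16 hr, 37C; viability by CellTiter-Glo luminescence after 30 min at room temperature.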

[2] = qHTS assay to identify small molecule antagonists of the estrogen receptor beta (ER-beta) signaling pathway - cell viability counter screen (AID 1259382); also: nearly all actives have a fitted effect of over 55% in size; also: potency is read from the fitted curve at half-maximal effect;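 as to activity change, negative = cytotoxicity: HEK293T cells carrying ER-beta-UAS-bla reporter stimulated with estradiol; series mostly up to about 92 µM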
Summary of the method: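 Following a 6 hr plating period, HEK293T cells carrying a UAS-driven beta-lactamase reporter under ER-beta control received compounds and 1nM E2 (final). After 16 hr at 37C and 2 hr substrate loading, CellTiter-Glo luminescence indicated viability.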

[3] = target: Estrogen receptor (Homo sapiens) (UniProt P03372); test: qHTS assay to identify small molecule agonists of the estrogen receptor alpha (ER-alpha) signaling pathway in the presence of an antagonist (AID 1259383; calls by dose curve; also: top concentration of the series differs between compounds; nearly all actives have a fitted effect of over 15% in size)
Summary of the method: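 Cells are hormone-deprived for 5 days (charcoal-stripped FBS, no phenol red), plated for 24hr, spiked with 10.0nM ICI-182,780, then dosed at 15 concentrations. After 22hr at 37C, ONE-Glo luminescence reports ERE-luciferase activity.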

[4] = qHTS assay to identify small molecule agonists of the estrogen receptor alpha (ER-alpha) signaling pathway in the presence of an antagonist - cell viability counter screen (AID 1259386);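 also: cells exposed to compounds for 22 h at 37 °C before the viability read; nearly all actives have a fitted effect of over 30% in size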; also: potency is read from the fitted curve at half-maximal effect; as to activity change, negative = cytotoxicity: series mostly up to about 92 µM
Summary of the method: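 Cells are starved of estrogens for 5 days in charcoal-stripped serum, seeded for 24hr and co-treated with ICI-182,780 (10.0nM final) and test compounds. After 22hr at 37C, viability is read as CellTiter-Fluor fluorescence.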

[5] = target: Progesterone receptor (Homo sapiens) (UniProt P06401); test: qHTS assay to identify small molecule agonists of the progesterone receptor (PR) signaling pathway (AID 1346784; calls by dose curve; also: nearly all actives have a fitted effect of over 30% in size)
Summary of the method: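 HEK 293T PR-UAS-bla reporter cells, 2% charcoal-stripped FBS; 6 hr settle at 37C/5% CO2, compound (DMSO) 16 hr, LiveBLAzer B/G FRET substrate 2 hr RT, fluorescence intensity read.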

[6] = target: Progesterone receptor (Homo sapiens) (UniProt P06401); test: qHTS assay to identify small molecule antagonists of the progesterone receptor (PR) signaling pathway (AID 1346795; active = well fitted inhibition curve with a large enough effect in the signal ratio in the repeat runs, not every such curve was filed as active; the % refers to the signal ratio; also: potency is read from the fitted curve at half-maximal effect)
Summary of the method: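 Beta-lactamase reporter, HEK293T PR-UAS-bla line; 2% charcoal-stripped FBS; 6 hr pre-incubation, 37C/5% CO2. Compound + R5020 1 nM final, 16 hr. LiveBLAzer B/G FRET substrate, 2 hr RT; fluorescence intensity read.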

[7] = qHTS assay to identify small molecule antagonists of the progesterone receptor (PR) signaling pathway - cell viability counter screen (AID 1346798); also: series mostly up to about 92 µM; nearly all actives have a fitted effect of over 50% in size
Summary of the method: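 Luminescence readout (CellTiter-Glo, 30 min, RT) of viability in PR-UAS-bla HEK293T cells exposed to compound and R5020 agonist for 16 hr at 37C, 5% CO2; run in the same wells as the beta-lactamase reporter read.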

[8] = qHTS assay to identify small molecule agonists of the progesterone receptor (PR) signaling pathway - cell viability counter screen (AID 1346799; calls by dose curve; also: nearly all actives have a fitted effect of over 45% in size; also: potency is read from the fitted curve at half-maximal effect)
Summary of the method: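 HEK293T PR-UAS-bla, 3,000 cells/well, 2% charcoal-stripped FBS; 6 h settle, compound 16 h at 37C/5% CO2; LiveBLAzer 2 h RT, then CellTiter-Glo 30 min RT, luminescence read.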

[9] = qHTS assay to identify small molecule antagonists of the TGF-beta/Smad signaling pathway - cell viability counter screen (AID 1346824); also: nearly all actives have a fitted effect of over 50% in size
Summary of the method: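 SBE-bla HEK 293T cells were plated overnight at 37 C, then given compounds in DMSO plus TGF-beta1 (added as 0.25 ng/mL solution) for 5 hr. After the bla read, CellTiter-Glo was added to the same wells and luminescence read after 30 min at room temperature.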

[10] = qHTS assay to identify small molecule agonists of the TGF-beta/Smad signaling pathway (AID 1346859; active = well fitted activation curve with a large enough effect in the signal ratio in the repeat runs, not every such curve was filed as active; the % refers to the signal ratio; also: series mostly up to about 77 µM)
Summary of the method: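 Read-out: fluorescence at 460 and 530 nm (405 nm excitation) after a 2 hr room-temperature incubation with beta-lactamase FRET substrate. SBE-bla HEK 293T cells had been treated with test compounds for 5 hr at 37 C.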

[11] = target: Thyrotropin-releasing hormone receptor (Homo sapiens) (UniProt P34981); test: qHTS assay to identify small molecule antagonists of the thyrotropin-releasing hormone receptor (TRHR) signaling pathway (AID 1346877; active = well fitted inhibition curve with a large enough effect in the repeat runs, not every such curve was filed as active; also: series mostly up to about 51 µM)
Summary of the method: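 Cells (TRHR-HEK293) are plated and kept 18 h at 37 °C/5% CO2. A calcium-sensitive dye is added for 2 h, compound follows for 5 min at room temperature, and TRH is then given at 1 nM final.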

[12] = target: Thyrotropin-releasing hormone receptor (Homo sapiens) (UniProt P34981); test: qHTS assay to identify small molecule agonists of the thyrotropin-releasing hormone receptor (TRHR) signaling pathway (AID 1346891; calls by dose curve;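 also: HEK293 cells expressing TRHR with calcium dye readout; series mostly up to about 58 µM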)
Summary of the method: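 HEK293/TRHR cells, 1500 per well, 18 h 37 °C; Ca dye 2 h 37 °C; pin-tool compound addition (agonist mode); kinetic fluorescence 3 min, 1 s reads; 15 concentrations, triplicate.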

[13] = Caspase-3/7 induction in HepG2 cells by small molecules, qHTS assay (AID 1346978); also: nearly all actives have a fitted effect of over 15% in size; also: potency is read from the fitted curve at half-maximal effect
Summary of the method: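 Wild-type HepG2 cells (2,000/well) were settled 5 h at 37 C, 5% CO2, then exposed to compounds in DMSO for 17 h. Caspase-3/7 activity was read by luminescence 30 min after adding Caspase-Glo 3/7 reagent at room temperature.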

[14] = Caspase-3/7 induction in CHO-K1 cells by small molecules, qHTS cell viability counter screen (AID 1346979); also: nearly all actives have a fitted effect of over 35% in size; also: potency is read from the fitted curve at half-maximal effect
Summary of the method: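 CHO-K1 wt, 1,500 cells/well; 5hr pre-incubation 37C/5% CO2; compound pin transfer (DMSO); 16hr exposure; CellTiter-Fluor added, 1hr, fluorescence read.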

[15] = Caspase-3/7 induction in CHO-K1 cells by small molecules, qHTS assay (AID 1346980); also: nearly all actives have a fitted effect of over 15% in size; also: potency is read from the fitted curve at half-maximal effect
Summary of the method: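 Wild-type cells were seeded at 1,500 per well and settled 5 hr at 37 C, 5% CO2, then exposed to DMSO-dissolved compounds for 17 hr. Caspase-Glo 3/7 reagent was added, and luminescence was read after 30min at room temperature.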

[16] = target: Androgen receptor (Homo sapiens) (UniProt P10275); test: qHTS assay to identify small molecule agonists of the androgen receptor (AR) signaling pathway in the presence of an antagonist (AID 1259381; calls by dose curve; also: nearly all actives have a fitted effect of over 15% in size)
Summary of the method: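 Cells are MDA-kb2 (human breast carcinoma, MMTV-luc, AR/GR responsive). Nilutamide is present at 3.0uM final throughout; compounds are added at 15 concentrations and incubated 16hr at 37C before ONE-Glo luminescence detection.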

[17] = qHTS assay to identify small molecule agonists or antagonists of the thyroid stimulating hormone receptor (TSHR) signaling pathway - wild type cell line counter screen (AID 1259384; calls by dose curve)
Summary of the method: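 Wild-type HEK293 cells were plated 18 h at 37 C/5% CO2, pin-dosed with compound plus Ro20-1724 medium, held 30 min at room temperature, then given cAMP-d2 and anti-cAMP-cryptate; fluorescence was read after 1 h. Fifteen concentrations, triplicate.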

[18] = qHTS assay to identify small molecule agonists of the TGF-beta/Smad signaling pathway - cell viability counter screen (AID 1346829); also: top concentration of the series differs between compounds; nearly all actives have a fitted effect of over 45% in size
Summary of the method: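 Cytotoxicity counter screen: CellTiter-Glo luminescence (30 min, room temperature) measured in the SBE-bla HEK 293T reporter wells after 5 hr compound treatment at 37 C and the 2 hr substrate step.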

[19] = Human pregnane X receptor (PXR) small molecule agonists, qHTS cell viability counter screen (AID 1346977); also: nearly all actives have a fitted effect of over 50% in size
Summary of the method: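 Fluorescence read-out (CellTiter-Fluor) of viability in PXR-Luc HepG2 cells, multiplexed with the luciferase agonist read. Compounds in DMSO added after 5hr plating; 24hr total exposure at 37C, 5% CO2.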

[20] = target: Thyrotropin receptor (Homo sapiens) (UniProt P16473); test: qHTS assay to identify small molecule antagonists of the thyroid stimulating hormone receptor (TSHR) signaling pathway (AID 1259385; calls by dose curve; also: nearly all actives have a fitted effect of over 20% in size)
Summary of the method: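 TSHR-HEK293 cells were plated and held 18 h at 37C/5% CO2, then given compound plus Ro20-1724 and stimulated with TSH at 1.5 ng/mL final. After 30 min at room temperature, cAMP was detected with cAMP-d2/anti-cAMP-cryptate (1 h) by fluorescence.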
% is scaled to controls: 0 for no effect and ±100 for the full control effect.

Chain of Estrogen receptor (Homo sapiens) (P03372 whole entry, looked up): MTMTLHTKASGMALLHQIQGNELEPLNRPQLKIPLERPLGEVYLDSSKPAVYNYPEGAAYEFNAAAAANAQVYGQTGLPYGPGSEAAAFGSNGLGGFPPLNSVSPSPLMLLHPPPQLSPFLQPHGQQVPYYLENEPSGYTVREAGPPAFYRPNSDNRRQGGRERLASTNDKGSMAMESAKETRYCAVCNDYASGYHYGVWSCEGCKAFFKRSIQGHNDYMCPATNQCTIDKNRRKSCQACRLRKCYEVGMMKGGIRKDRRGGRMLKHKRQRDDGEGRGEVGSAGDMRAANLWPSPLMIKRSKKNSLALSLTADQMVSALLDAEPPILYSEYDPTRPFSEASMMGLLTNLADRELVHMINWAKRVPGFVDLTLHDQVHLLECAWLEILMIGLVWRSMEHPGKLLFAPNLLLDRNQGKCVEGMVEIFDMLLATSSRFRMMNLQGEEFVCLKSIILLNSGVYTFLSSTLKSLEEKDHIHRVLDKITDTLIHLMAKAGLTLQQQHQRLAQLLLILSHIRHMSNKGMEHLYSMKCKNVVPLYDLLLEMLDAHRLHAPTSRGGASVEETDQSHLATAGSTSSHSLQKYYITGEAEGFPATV
Chain of Thyrotropin-releasing hormone receptor (Homo sapiens) (P34981 whole entry, looked up): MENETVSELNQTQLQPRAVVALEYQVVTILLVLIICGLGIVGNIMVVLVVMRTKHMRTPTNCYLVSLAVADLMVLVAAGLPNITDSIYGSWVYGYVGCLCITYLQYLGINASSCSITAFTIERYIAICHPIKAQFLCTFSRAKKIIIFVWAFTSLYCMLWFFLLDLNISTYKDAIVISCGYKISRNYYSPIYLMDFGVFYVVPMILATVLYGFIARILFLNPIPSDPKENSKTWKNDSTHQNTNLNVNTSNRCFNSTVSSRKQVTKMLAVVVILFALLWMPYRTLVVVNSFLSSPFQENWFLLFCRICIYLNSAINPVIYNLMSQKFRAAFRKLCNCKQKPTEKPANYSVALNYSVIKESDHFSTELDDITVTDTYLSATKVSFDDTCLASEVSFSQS
Chain of Progesterone receptor (Homo sapiens) (P06401 whole entry, looked up): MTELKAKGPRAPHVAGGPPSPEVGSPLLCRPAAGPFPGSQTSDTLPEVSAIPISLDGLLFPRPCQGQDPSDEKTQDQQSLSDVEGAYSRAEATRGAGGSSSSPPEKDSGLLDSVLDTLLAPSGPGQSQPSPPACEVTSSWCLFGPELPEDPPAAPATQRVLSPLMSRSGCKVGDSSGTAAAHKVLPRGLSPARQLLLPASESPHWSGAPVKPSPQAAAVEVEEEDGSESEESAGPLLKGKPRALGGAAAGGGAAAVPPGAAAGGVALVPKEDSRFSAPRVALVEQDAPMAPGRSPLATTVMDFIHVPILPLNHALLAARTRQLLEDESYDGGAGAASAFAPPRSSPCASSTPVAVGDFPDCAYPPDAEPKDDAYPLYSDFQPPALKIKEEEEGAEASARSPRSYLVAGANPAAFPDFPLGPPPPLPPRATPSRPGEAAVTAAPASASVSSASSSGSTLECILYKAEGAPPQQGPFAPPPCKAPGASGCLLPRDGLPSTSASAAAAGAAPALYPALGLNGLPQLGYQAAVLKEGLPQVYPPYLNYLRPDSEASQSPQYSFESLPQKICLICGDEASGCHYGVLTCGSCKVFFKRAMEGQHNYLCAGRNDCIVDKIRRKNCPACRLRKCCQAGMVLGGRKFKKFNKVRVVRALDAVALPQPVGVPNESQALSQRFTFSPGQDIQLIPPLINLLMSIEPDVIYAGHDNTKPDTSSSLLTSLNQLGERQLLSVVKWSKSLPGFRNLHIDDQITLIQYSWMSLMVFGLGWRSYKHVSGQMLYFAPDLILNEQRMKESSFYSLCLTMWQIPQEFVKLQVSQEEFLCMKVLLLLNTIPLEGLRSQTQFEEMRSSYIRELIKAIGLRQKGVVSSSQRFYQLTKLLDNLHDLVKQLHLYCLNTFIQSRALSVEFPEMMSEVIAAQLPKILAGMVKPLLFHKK
Chain of Androgen receptor (Homo sapiens) (P10275 whole entry, looked up): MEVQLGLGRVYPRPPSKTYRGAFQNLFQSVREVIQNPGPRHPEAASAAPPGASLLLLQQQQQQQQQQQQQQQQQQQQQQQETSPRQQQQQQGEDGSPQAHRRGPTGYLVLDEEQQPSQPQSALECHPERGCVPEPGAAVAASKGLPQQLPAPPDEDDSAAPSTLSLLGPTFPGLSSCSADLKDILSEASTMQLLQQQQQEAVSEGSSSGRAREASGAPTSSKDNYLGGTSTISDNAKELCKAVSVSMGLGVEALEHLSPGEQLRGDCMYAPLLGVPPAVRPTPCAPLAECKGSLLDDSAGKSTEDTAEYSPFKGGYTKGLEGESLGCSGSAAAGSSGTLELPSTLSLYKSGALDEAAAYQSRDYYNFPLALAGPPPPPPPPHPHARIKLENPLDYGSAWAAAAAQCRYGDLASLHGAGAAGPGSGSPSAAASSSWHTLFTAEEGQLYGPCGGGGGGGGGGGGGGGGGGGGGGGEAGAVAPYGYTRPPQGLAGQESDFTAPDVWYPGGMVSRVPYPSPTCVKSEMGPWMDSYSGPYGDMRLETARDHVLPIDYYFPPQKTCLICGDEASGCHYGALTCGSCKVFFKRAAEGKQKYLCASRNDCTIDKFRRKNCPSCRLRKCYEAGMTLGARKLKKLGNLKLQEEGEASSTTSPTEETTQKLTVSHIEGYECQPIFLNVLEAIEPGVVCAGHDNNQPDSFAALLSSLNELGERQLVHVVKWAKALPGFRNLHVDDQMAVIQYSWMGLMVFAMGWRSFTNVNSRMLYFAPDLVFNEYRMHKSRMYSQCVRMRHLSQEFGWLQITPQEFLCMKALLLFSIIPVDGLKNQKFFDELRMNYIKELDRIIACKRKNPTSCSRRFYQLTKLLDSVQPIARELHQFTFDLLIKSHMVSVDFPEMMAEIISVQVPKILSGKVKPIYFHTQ
Chain of Thyrotropin receptor (Homo sapiens) (P16473 whole entry, looked up): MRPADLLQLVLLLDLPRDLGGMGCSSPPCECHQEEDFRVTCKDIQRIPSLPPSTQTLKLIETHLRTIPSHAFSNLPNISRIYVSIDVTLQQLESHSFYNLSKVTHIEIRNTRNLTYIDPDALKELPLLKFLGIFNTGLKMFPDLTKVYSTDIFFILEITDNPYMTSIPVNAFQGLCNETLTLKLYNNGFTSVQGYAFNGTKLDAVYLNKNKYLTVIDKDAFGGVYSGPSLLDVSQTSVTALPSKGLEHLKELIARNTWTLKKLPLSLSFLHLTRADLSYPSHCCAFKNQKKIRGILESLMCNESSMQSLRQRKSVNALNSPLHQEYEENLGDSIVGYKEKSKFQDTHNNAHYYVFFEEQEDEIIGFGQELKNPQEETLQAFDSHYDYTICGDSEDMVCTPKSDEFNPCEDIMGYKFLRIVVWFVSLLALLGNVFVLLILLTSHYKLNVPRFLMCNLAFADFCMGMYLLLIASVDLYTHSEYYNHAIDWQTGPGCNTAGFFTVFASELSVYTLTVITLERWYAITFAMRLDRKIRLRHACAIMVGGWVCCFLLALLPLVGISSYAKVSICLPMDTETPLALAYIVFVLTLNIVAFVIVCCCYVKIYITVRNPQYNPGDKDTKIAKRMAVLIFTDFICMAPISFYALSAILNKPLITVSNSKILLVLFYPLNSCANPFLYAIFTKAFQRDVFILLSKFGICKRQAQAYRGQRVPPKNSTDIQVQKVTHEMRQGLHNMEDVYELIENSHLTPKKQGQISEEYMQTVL

Oc1cccc2c(O)cccc12
inactive: Potency [3] | Potency [4] | outcome [5] | Potency [7] | Potency [8] | Potency [9] | outcome [10] | Potency [11] | Potency [12] | Potency [13] | Potency [15]
active: Potency [1] 61.1 µM | Potency [2] 61.1 µM | Potency [6] 48.6 µM | Potency [14] 54.5 µM

O=C(NCc1ncc(C(F)(F)F)cc1Cl)c1c(Cl)cccc1Cl
inactive: Potency [16] | Potency [3] | Potency [17] | outcome [5] | Potency [8] | Potency [9] | Potency [18] | outcome [10] | Potency [11] | Potency [12] | Potency [19] | Potency [14]
active: Potency [1] 43.3 µM | Potency [6] 24.3 µM | Potency [13] 19.3 µM

O[Si](c1ccccc1)(c1ccccc1)c1ccccc1
active: Potency [1] 48.6 µM | Potency [14] 30.6 µM
inactive: Potency [16] | Potency [3] | Potency [17] | Potency [20] | Potency [4] | outcome [5] | Potency [7] | Potency [9] | Potency [18] | outcome [10] | Potency [19] | Potency [13] | Potency [15]

NC(=O)c1ccccc1Cl
inactive: Potency [1] | Potency [2] | Potency [3] | outcome [5] | Potency [6] | Potency [7] | Potency [8] | Potency [9] | Potency [18] | outcome [10] | Potency [19] | Potency [13] | Potency [14] | Potency [15]

NC(=O)C1CO1 (stereo not given)
inactive: Potency [1] | Potency [2] | Potency [3] | Potency [17] | Potency [20] | outcome [5] | Potency [6] | Potency [7] | Potency [8] | Potency [9] | outcome [10] | Potency [11] | Potency [12] | Potency [19] | Potency [13] | Potency [14] | Potency [15]

O=C(O)C[C@H](O)C[C@H](O)/C=C/c1c(C2CC2)nc2ccccc2c1-c1ccc(F)cc1
active: Potency [1] 3.26 µM | Potency [8] 0.651 µM | Potency [13] 10.3 µM | Potency [15] 5.8 µM
inactive: activation [16] -0.267% [at 19 µM] | activation [3] -0.342% [at 19 µM] | cAMP activity change [17] -3.96% [at 18.9 µM, active compounds read high] | activity change, negative = inhibition [20] 1.31% [at 19 µM] | activation [5] -0.575% [at 19 µM] | viability change, negative = cytotoxic [9] 0.256% [at 15.8 µM] | activity change, negative = cytotoxicity [18] 3.76% [at 15.8 µM] | activation [10] -0.423% [at 15.8 µM] | activation [12] -0.474% [at 11.8 µM] | activity change, negative = cytotoxicity [19] -7.27% [at 19 µM]

Cc1ccc2nc(-c3ccc(N)cc3)sc2c1S(=O)(=O)O
inactive: Potency [1] | Potency [2] | Potency [3] | Potency [17] | Potency [20] | Potency [4] | Potency [7] | Potency [8] | Potency [9] | Potency [11] | Potency [12] | Potency [19] | Potency [13] | Potency [14] | Potency [15]

C1CCSC1
inactive: Potency [1] | Potency [2] | Potency [3] | Potency [17] | Potency [20] | Potency [4] | outcome [5] | Potency [6] | Potency [7] | Potency [8] | Potency [9] | Potency [18] | outcome [10] | Potency [19] | Potency [13] | Potency [14] | Potency [15]

CC(=O)Nc1ccc(N=Nc2cc(C)ccc2O)cc1
active: Potency [4] 15.4 µM | Potency [6] 48.6 µM | Potency [14] 68.6 µM
inactive: Potency [1] | Potency [2] | Potency [3] | outcome [5] | Potency [7] | Potency [9] | Potency [18] | outcome [10] | Potency [13] | Potency [15]
